# PKM2 inhibitor: qHTS Assay for Inhibitors of Human Muscle isoform 2 Pyruvate Kinase. purified PKM2, ATP generation, Kinase-Glo luminescence. 260,000 tested, 0.058% active. Potency, µM (doses to about 57.5 µM), without a hit: at the highest dose activity change, negative = inhibition, actives largely listed as inhibitors. Pyruvate kinase PKM (Homo sapiens), P14618; also: potency is read from the fitted curve at half-maximal effect; nearly all actives have a fitted effect of over 60% in size
# Target sequence (P14618 whole entry, looked up, canonical isoform): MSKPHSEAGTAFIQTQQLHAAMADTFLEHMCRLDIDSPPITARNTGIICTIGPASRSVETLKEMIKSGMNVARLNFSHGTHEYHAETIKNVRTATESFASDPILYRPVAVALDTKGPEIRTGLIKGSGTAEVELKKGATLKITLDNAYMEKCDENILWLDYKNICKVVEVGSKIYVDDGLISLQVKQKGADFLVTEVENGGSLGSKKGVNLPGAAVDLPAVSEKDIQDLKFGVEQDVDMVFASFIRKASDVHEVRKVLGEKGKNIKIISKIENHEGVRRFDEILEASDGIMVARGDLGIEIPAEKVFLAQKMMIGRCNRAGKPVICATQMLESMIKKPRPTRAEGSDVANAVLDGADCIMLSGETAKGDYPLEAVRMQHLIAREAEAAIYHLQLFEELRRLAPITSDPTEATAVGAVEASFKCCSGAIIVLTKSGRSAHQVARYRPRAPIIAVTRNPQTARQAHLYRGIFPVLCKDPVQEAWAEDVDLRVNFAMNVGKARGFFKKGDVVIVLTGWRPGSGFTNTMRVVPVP
#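 Coupled luciferase luminescence (Kinase-Glo) detects ATP generated from 0.1 mM ADP and 0.5 mM PEP in imidazole buffer pH 7.2 with KCl, MgCl2; 1 h at room temperature. Enzyme at intermediate activity; normalized to uninhibited and no-enzyme controls.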
# PKM2 inh dose: Confirmation Concentration-Response Assay for Inhibitors of Human Muscle isoform 2 Pyruvate Kinase; Potency, µM (doses to about 57.5 µM), without a hit: top-dose activity change, negative = inhibition, actives largely listed as inhibitors; AID 2263, 2010; 55 tested, 50% active; shares compounds with PKM2 inhibitor; purified hPK-M2, Kinase-Glo ATP luminescence, 1 h
# FLuc counter: Secondary assay for Inhibitors of Human Pyruvate Kinase M2 isoform: FLuc Counterscreen; Kinase-Glo firefly luciferase, luminescence, 8 min; Potency, µM (titrated, usually from 57.5 µM), without a hit: top-dose activity, negative = inhibition, actives largely listed as inhibitors; shares compounds with PKM2 inhibitor; AID 2265, 2010; 55 tested, 30% active
# PKM2 inh LDH: Secondary assay for Inhibitors of Human Pyruvate Kinase M2 isoform | shares compounds with PKM2 inhibitor | purified hPK-M2, LDH-coupled NADH fluorescence kinetic | Potency, µM (doses to about 57.5 µM), for inactives: at the highest dose activity change, negative = inhibition, hits mostly inhibitors | 55 tested, under 10 active
# * marks the source's active call; other numbers are inactive results; ? = inconclusive; nt = not tested or not shown. This excerpt belongs to a sample that is enriched for hits. Calls follow the shape of the dose curve; as a rule, active = well fitted curve in the direction sought with a large enough effect; inconclusive = small, poorly fitted or top-dose-only effect, or another doubt; inactive = no such curve, though single readings can be large; an effect the other way counts as inactive or inconclusive.
SMILES,PKM2 inhibitor,others
Cc1ccc(-c2nc3ccccn3c2Nc2ccccc2)o1,66.5%,
CC(=O)N1CCN(c2ccc(NC(=O)c3cccc(C)c3)cc2)CC1,33.6%,
Cc1ccc(-c2nc3cnccn3c2Nc2ccc3c(c2)OCCO3)o1,48.9%,
O=C(CSc1ccc(-c2cccs2)nn1)Nc1ccccc1,44.1%,
COc1cc(CN2CCNC(=O)C2CC(=O)N2CCCO2)cc(OC)c1 (stereo not given),70.4%,
CS(=O)(=O)c1ccc(NCCc2ccc(S(N)(=O)=O)cc2)c([N+](=O)[O-])c1,57.0%,
CC(=O)Nc1ccc(N(C(=O)c2ccco2)C(C(=O)NC2CCCC2)c2ccc(N3CCOCC3)cc2)cc1 (stereo not given),56.3%,
CCOC(=O)c1cnc(SCC(=O)c2ccc3c(c2)OCCO3)nc1N,105.7%,
COc1ccc(S(=O)(=O)/N=C2/C=CC(=O)C(C)=C2C)cc1,38.5%,
COC(=O)c1nc(N)sc1-c1ccc(Cl)c(Cl)c1,51.8%,
Cc1cc(NC(=O)c2ccco2)ccc1NC(=O)c1ccco1,14.1µM*,
Cc1ccc(S(=O)(=O)N2CCN(C(=S)NCc3ccc4c(c3)OCO4)CC2)cc1,39.6%,
Cc1cc(C)n2c(Nc3ccc4c(c3)OCCO4)c(-c3ccc(C)o3)nc2n1,43.5%,
CN1C(=O)Cc2cc(S(=O)(=O)Nc3ccc(Cl)cc3)ccc21,49.2%,
O=C(Nc1nnc(SCc2ccc(Cl)cc2)s1)C1CC(=O)N(Cc2ccccc2)C1 (stereo not given),40.1%,
Cc1ccc2nc(-c3cccs3)c(Nc3ccccc3)n2c1,nt,PKM2 inh dose=2.8%;FLuc counter=-4.2%;PKM2 inh LDH=-6.9%
COc1c(C)cc(Br)cc1C(=O)Nc1ccccc1C,67.2%,
Cc1ccc(Nc2c(-c3ccc(C)o3)nc3cnccn23)cc1,63.7%,
O=C1C(Cl)=C(Nc2ccccc2O)C(=O)N1CCc1ccccc1,45.7%,
COc1cc(C(=O)NCC(=O)N2CCN(S(=O)(=O)c3cc(C)ccc3C)CC2)cc(OC)c1OC,32.3%,
CCOC(=O)C1CCN(c2nc(N)c3c(N)nc(SCC(=O)O)cc3c2C#N)CC1,65.6%,
COc1ccccc1N1C(=O)C=C(Sc2nc(C)cc(C)n2)C1=O,30.3%,
COc1ccc(NC(=O)/C(Cl)=C(/Cl)S(=O)Cc2ccc(Cl)cc2)cn1 (stereo not given),36.5%,
CCc1ccc(NC(=O)Cn2ccn(-c3cccc(Cl)c3)c(=O)c2=O)cc1,32.8%,
COc1c(O)c(O)cc2c1oc1c3cc(C)ccc3oc(=O)c21,46.3%,
Cc1ccc(Nc2c(-c3ccc(C)o3)nc3cccc(C)n23)cc1,nt,PKM2 inh dose=14.0%;FLuc counter=0.4%;PKM2 inh LDH=6.51µM*
COc1cc(C(=O)Nc2ccc(C)cc2)c(-n2cnnn2)cc1OC,85.7%,
Cc1ccc(-c2cc(-c3ccc(C)o3)nc(N)c2C#N)cc1,57.9%,
CC(=C\C(=O)O)/C(=C/c1ccc(C)o1)C(=O)O,35.6%,

# From PubChem BioAssay
